# In all, about 410,000 compounds went through this assay and about 260 (0.063%) were called active. Roughly 2% stayed inconclusive and do not appear here. Calls come from the whole dose curve; as a rule, active = well fitted activation curve with a large enough effect; inconclusive = small, poorly fitted or top-dose-only effect; inactive = no such curve, though single readings can be large or run the other way. The sample as a whole holds a higher share of actives than the screen did.
# Assay: qHTS for compounds that reverse cellular toxicity of Amyloid beta (A-beta) peptide in yeast: Primary Screen; note: nearly all actives have a fitted effect of over 55% in size
# Conditions: yeast expressing A-beta42, growth rescue, OD600, 48 h; series mostly up to 46.1 µM; growth rescue: at the top concentration
# Description: The A-beta peptide is produced by the processing of the amyloid precursor protein (APP) by two proteases, beta and gamma secretases. […] A-beta42 is regarded as the most amyloidogenic form due to its hydrophobicity; however, precisely how A-beta42 induces neurotoxicity is unclear. To understand further this biology and its potential therapeutic implications for human neurodegenerative disease, a quantitative high-throughput screen for compounds that reverse the cellular toxicity of the A-beta peptide was developed. A yeast based screen was used because it recapitulates the salient feature of protein mis-folding disorder accurately. This cell-based phenotypic screen provides a significant, unbiased advantage by letting the compounds and models inform us which proteins or pathways are most relevant. The ideal chemical candidates would therefore have activity in both our primary yeast and secondary neuronal toxicity assays, as well as in mouse models. They will be valuable tools for dissecting diverse protein homeostasis pathologies and could potentially become the focus for future pre-clinical development. For this luminescence assay, inhibition of A-beta rescues the toxic effect in the yeast cell, resulting in increase of signals and the desired phenotype of "Activator". This screen is run against the Molecular Libraries Small Molecule Repository (MLSMR) and the NCGC Sytravon Library Collection.
# NIH Chemical Genomics Center [NCGC]
# NIH Molecular Libraries Probe Centers Network [MLPCN]
# Assay Submitter (PI): Susan Lindquist, Whitehead Institute, Massachusetts Institute of Technology
# [1] Vassar R,et al (1999). Beta-secretase cleavage of Alzheimer's amyloid precursor protein by the transmembrane aspartic protease BACE. Science. 286: 735-741.
# [2] Yan R, et al (1999). Membrane-anchored aspartyl protease with Alzheimer's disease beta-secretase activity. Nature. 402: 533-536.
# Two and a half microliter / well of yeast growth medium were dispensed in a 1536 assay plate. Compounds were pinned using the Kalypsys robotic system followed by addition of 2.5 uL / well yeast solution. The assay plates were incubated at 30 C. After 48 hr, the absorbance signal at 600 nm was obtained using the PerkinElmer ViewLux plate reader to assess yeast growth. The data was normalized to the positive control of an equimolar mixture of ferric chloride (FeCl3) and clioquinol and to the negative control DMSO.
SMILES,growth rescue,Potency
CCOCCc1nn2c(=O)cc(COC(=O)CNC(=O)c3ccc(C(C)(C)C)cc3)nc2s1,-7.06% (inactive),–
FC(F)(F)c1ccccc1Cc1c(-c2ccccc2)nc2c3ccccc3ccn12,–,12.6 µM (active)
COc1ccc(CN2CCc3nc(Nc4ccccc4)ncc3C2)c(OC)c1OC,4.24% (inactive),–
CNS(=O)(=O)c1ccc2c(c1)[nH]c(=S)n2C,1.96% (inactive),–
Cc1ccc(C(=O)N2CCc3cc(CNC(=O)c4ccc(Br)cc4)ccc32)cc1,-7.59% (inactive),–
Cc1cccc(OCCSc2nc3ccccc3n2CC(=O)N2CCCCC2)c1C,-18.2% (inactive),–
COc1cccc(CNC(=O)Cn2ncn3c(cc4ccccc43)c2=O)c1,-12.9% (inactive),–
COc1ccc(OCCCn2c(C)nc3cc(C)c(C)cc32)cc1,-4.77% (inactive),–
Cc1cccc(N(C)C(=O)CS(=O)(=O)c2cccc3nsnc23)c1,-5.59% (inactive),–
COc1cc(C(=O)Nc2ccc(-n3c(C)nc4ccccc4c3=O)cc2)cc(OC)c1OC,-7.82% (inactive),–
Cc1ccc(NC(=O)c2nc(S(=O)(=O)Cc3cccc(C)c3)ncc2Cl)cc1,-33.4% (inactive),–
C#CCOc1ccc(C2CC(=O)Nc3c2c(C)nn3-c2nc(C)cc(C)n2)cc1 (stereo not given),2.23% (inactive),–
Cn1c(=O)c2c(nc(Oc3ccc(C#N)cc3)n2Cc2ccc(Cl)cc2Cl)n(C)c1=O,-7.43% (inactive),–
COc1ccc(-c2nn(CC(=O)NC3CCCC3)c3c2cnc2ccc(F)cc23)cc1,-2.71% (inactive),–
O=C(CCn1ccc2cc(S(=O)(=O)N3CCCC3)ccc21)NCc1cccc(Cl)c1,2.11% (inactive),–
COc1ccccc1OCC(=O)Nc1nnc2n1CCS2,-8.79% (inactive),–
COc1ccccc1OCCC(=O)OCC(=O)NC(=O)NC(C)(C)C,6.23% (inactive),–
CCOc1ccc(NC(=O)CCC(=O)N2CC(C)Oc3ccc(C)cc32)cc1 (stereo not given),7.46% (inactive),–
CCn1c(CNC(=O)C23CC4CC(CC(C4)C2)C3)nnc1SCC(=O)Nc1ccc(OC)cc1,-8.21% (inactive),–
O=C(CSc1oc(-c2ccccc2)nc1S(=O)(=O)c1ccc(Br)cc1)NC1CCCCC1,5.91% (inactive),–
COc1cc(OC)cc(-c2nc3nc(C)c(CCC(=O)Nc4ccc(C)cc4)c(C)n3n2)c1,-8.3% (inactive),–
COc1ccc(OC)c(-n2nnc3c(sc4nc(C)c(Br)c(C)c43)c2=O)c1,-12.2% (inactive),–
Cc1cccc(NC(=O)C2CCCN2S(=O)(=O)c2cccc3nsnc23)c1C (stereo not given),-2.47% (inactive),–
Cc1ccccc1-n1c(=O)c2ccccc2n(Cc2ccc(F)cc2)c1=O,8.53% (inactive),–

SMILES,growth rescue,Potency
COc1ccc(CCNC(=O)Cn2c(=O)n(-c3ccccc3)c(=O)c3c(C)c(C)sc32)cc1OC,-4.29% (inactive),–
CC(C)(C)NC(=O)NC(=O)COC(=O)Cc1ccc(Cl)cc1Cl,–,11.2 µM (active)
COc1cc(OC)c(NC(=O)c2nc(-c3ccncc3)no2)cc1Cl,-15.5% (inactive),–
Cn1c(=O)c2c(-c3ccccc3Br)n(Cc3ccccc3)cc2n(C)c1=O,-12.3% (inactive),–
Cc1cccc(Cn2c(CN3CCC(C(=O)NCc4ccccc4Cl)CC3)cc3ccccc32)c1,10.4% (inactive),–
Cc1cc2nn(-c3ccc(Cl)cc3)nc2cc1NC(=O)C(C)C,-14.3% (inactive),–
CCOC(=O)c1c(NC(=O)CSc2cn(CCNC(=O)c3cccc(C(F)(F)F)c3)c3ccccc23)sc2c1CCC2,-8.29% (inactive),–
COc1ccc(-c2cc(NCc3ccc(F)cc3)n3cnnc3n2)cc1,-4.36% (inactive),–
Cc1ccc(Cl)cc1NC(=O)COC(=O)CC(C)(C)C,7.7% (inactive),–
CCCCN(C)S(=O)(=O)c1ccc(C(=O)Nc2sc3c(c2C(N)=O)CC(C)(C)NC3(C)C)cc1,-10.9% (inactive),–
COc1cc(OC)c(NC(=O)N2CC3CCCN3c3ccccc32)cc1Cl (stereo not given),-9.37% (inactive),–
CCn1c(CN2CCC(C)CC2)nc2cc(NC(=O)c3ccccc3[N+](=O)[O-])ccc21,0.862% (inactive),–
Cc1ccc2oc3c(c(=O)c2c1)C(c1ccc(O)cc1)N(Cc1ccc2c(c1)OCO2)C3=O (stereo not given),5.68% (inactive),–
CC(C)CCNC(=O)CSc1nc2ccccc2nc1Cc1ccc(Cl)cc1,9.91% (inactive),–
COc1cc(C(=O)Nc2ccc(OCc3cc(=O)n4cc(C)sc4n3)cc2)cc(OC)c1OC,-12.8% (inactive),–
CC1=C(c2ccc(C)cc2)S(=O)(=O)NC1=NCCCN1CCN(c2cc(C)ccc2C)CC1,7.63% (inactive),–
Cn1c(=O)c2c(ncn2CC(=O)Nc2cccc(C(F)(F)F)c2)n(C)c1=O,-3.94% (inactive),–
CCOc1ccc(CNC(=O)c2ccc(CS(=O)c3ccccc3)o2)cc1 (stereo not given),-8.75% (inactive),–
CCOC(=O)N1CCc2c(sc3c2c(=O)n(Cc2ccccc2)c(=O)n3CC(=O)Nc2cccc(C)c2)C1,1.66% (inactive),–
Cc1c(Cl)cccc1NC(=S)N(Cc1ccccc1)Cc1cccnc1,10.9% (inactive),–
COc1ccccc1CN1CCC(CNC(=O)c2cnn(-c3ccccc3Cl)c2C2CCN(C(=O)OC(C)(C)C)CC2)CC1,12.1% (inactive),–
Cc1nn(C(C)C(=O)Nc2ccc(C(C)C)cc2)c(=O)c2c1sc1ccccc12 (stereo not given),17.1% (inactive),–
COc1ccc(S(=O)(=O)N2CCN(C(=O)NC3CCCCC3)CC2)cc1,-11% (inactive),–
CCOc1ccc(-c2cc3nc(C4CCN(C(=O)OC(C)(C)C)CC4)c(C(=O)Nc4cccc(CC)c4)cn3n2)cc1,-2.51% (inactive),–

SMILES,growth rescue,Potency
Cc1ccc(N(CC(=O)NCc2ccc(Cl)cc2)S(=O)(=O)N(C)C)cc1,13% (inactive),–
COCCNC(=O)CSc1nc(-c2ccccc2)[nH]c1-c1ccc(C)cc1,-13.5% (inactive),–
CSc1nsc(SC)c1NC(=O)OC1CCCCC1,–,4.47 µM (active)
COc1ccc(CCN2C(=O)c3oc4cc(C)cc(C)c4c(=O)c3C2c2ccccc2F)cc1OC (stereo not given),-7.53% (inactive),–
CCOc1ccccc1NC(=O)Cn1c(=O)n(Cc2ccccc2)c(=O)c2c(C)c(C(=O)N(C)C)sc21,8.18% (inactive),–
CCOc1ccc(CNC(=O)C2CCN(c3nnc(-n4cccc4CNc4ccc(C)cc4)s3)CC2)cc1OC,-2.64% (inactive),–
COc1ccccc1CNC(=O)C(Cc1ccccc1)NS(=O)(=O)c1ccc2c(c1)oc(=O)n2C (stereo not given),0.772% (inactive),–
CCCCNC(=O)C1CCCN(c2nnc(C)c3c(C)n(-c4ccc(Cl)cc4)nc23)C1 (stereo not given),-17.8% (inactive),–
Cc1nnc(N2CCCC(C(=O)NCCN(C)C)C2)c2nn(-c3ccccc3)c(C)c12 (stereo not given),-0.421% (inactive),–
Cc1c(-c2nc(-c3ccc4c(c3)OCO4)no2)nnn1-c1ccc(Br)cc1F,-2.02% (inactive),–
CCN1C(=O)c2ccccc2S(=O)c2ccc(C(=O)NCc3ccc(F)cc3)cc21 (stereo not given),16.3% (inactive),–
CCN(c1ncnc2c1cnn2-c1ccc(C)cc1)C1CCCCC1,-13.3% (inactive),–
CCc1cccc(NC(=O)Cn2nc(CC)n3c(cc4cc(C)ccc43)c2=O)c1,2.28% (inactive),–
CCCn1c(=S)[nH]c2ccc(C(F)(F)F)cc21,31.8% (inactive),–
Cc1ccc(CN(Cc2cccnc2)C(=S)Nc2cccc(Cl)c2C)cc1,–,11.2 µM (active)
COCCNc1ncnc2c1c(-c1ccccc1)cn2-c1ccc(C)c(Cl)c1,-0.39% (inactive),–
CCCCn1c(=N)c(S(=O)(=O)c2ccccc2)cc2c(=O)n3cccc(C)c3nc21,0.43% (inactive),–
CC(C)CC(=O)N/C(N)=N/c1nc2ccccc2s1,–,11.2 µM (active)
COc1ccc(C2C(=O)N(C3CCCCC3)CC(=O)N2Cc2ccccc2Cl)cc1OC (stereo not given),-19.9% (inactive),–
CCN1C(=O)[C@H]2[C@@H](c3ccc(C(F)(F)F)cc3)N[C@]3(CCCN(Cc4ccc(Br)cc4)C3=O)[C@H]2C1=O,27.1% (inactive),–
COc1ccc(-c2onc(C)c2C)cc1S(=O)(=O)NCc1cccs1,-11.1% (inactive),–
CCn1cc(C(=O)N2CCN(c3cc(C)ccc3C)CC2)c(=O)c2cc(S(=O)(=O)N(C)C3CCCCC3)ccc21,4.49% (inactive),–
CCc1ccc(NC(=O)CN2C(=O)C(c3ccccc3)=NC23CCCCCC3)cc1,-33.6% (inactive),–
CCOc1ccccc1C(=O)Nc1ccc(S(=O)(=O)N2CCCCC2c2cccnc2)cc1 (stereo not given),-13.3% (inactive),–

SMILES,growth rescue,Potency
COc1cccc(NC(=O)CSC2=Nc3ccccc3C3=NC(CC(=O)NC4CCCCC4)C(=O)N23)c1 (stereo not given),-14.8% (inactive),–
Cc1ccc([C@H]2N[C@]3(CCCN(Cc4ccccc4)C3=O)[C@H]3C(=O)N(Cc4ccccc4)C(=O)[C@@H]23)cc1,-6.57% (inactive),–
O=c1cc(COc2cccc(C(F)(F)F)c2)nc2sc3c(n12)CCCC3,2.31% (inactive),–
Cc1cccc(C)c1NC(=S)N(Cc1cccnc1)Cc1ccccc1Cl,17.9% (inactive),–
Cc1ccc(C(=O)CSc2nc(-c3ccccc3)nc3c2CCCC3)c(C)c1,-11.5% (inactive),–
CCc1ccc(NC(=O)c2nn(-c3ccc(C)cc3)c(=O)n(C)c2=O)cc1,-10.6% (inactive),–
COc1cccc(-c2cc(C(=O)Nc3ccc(C)cc3)[nH]n2)c1,-6.21% (inactive),–
Fc1ccc(Nc2nc(SCc3ccccc3Cl)nc3ccccc23)cc1,-45.3% (inactive),–
CCCNC(=S)N1CCC(NC(=O)c2ccc(OC)cc2)CC1,-10.6% (inactive),–
COc1ccc(C2=NC(c3ccncc3)=Nc3ccc(Br)cc3N2)cc1,-13.2% (inactive),–
Cc1ccc(N2CCN(C(=O)CCc3c(C)nc4c(c3C)c(=O)n(C)c(=O)n4C)CC2)c(C)c1,-7.12% (inactive),–
O=C(Nc1cc(Cl)cc(Cl)c1)c1ccc2c(c1)N(Cc1cccc(Cl)c1)C(=O)c1ccccc1S2=O (stereo not given),-1.8% (inactive),–
CCOC(=O)c1c(NC(=O)/C(C#N)=C/c2ccccc2)sc2c1CCC2,-4.42% (inactive),–
CCOC(=O)c1cc2c(=O)n3ccccc3nc2n(CCCOC)c1=NC(=O)C(C)Oc1ccccc1 (stereo not given),-6.19% (inactive),–
O=C(CNS(=O)(=O)c1cccs1)N1CCN(c2ccccc2Cl)CC1,5.4% (inactive),–
CCOC(=O)c1cnc2c(C)cc(Cl)cc2c1NCCc1ccc(OC)c(OC)c1,-7.55% (inactive),–
CCS(=O)(=O)N1CCC(n2c(C)nc3cccnc32)CC1,-4.75% (inactive),–
Cc1nnc(N2CCC(C(=O)Nc3ccc(F)cc3)CC2)c2nn(-c3ccc(Cl)cc3)c(C)c12,5.45% (inactive),–
COc1ccccc1N1CCN(C(=O)C2CCN(S(=O)(=O)c3c(C)noc3/C=C/c3ccc(C)cc3)CC2)CC1,-1.97% (inactive),–
COc1ccc(N2CCN(C(=O)CSCc3nc(-c4ccccc4Cl)oc3C)CC2)cc1,-16.8% (inactive),–
O=C(NC1CC(=O)N(c2ccccc2)C1)c1ccco1 (stereo not given),11.5% (inactive),–
CC(C)n1c(=S)[nH]c2cc(C(F)(F)F)ccc21,–,12.6 µM (active)
CCN(CCCNC(=O)c1ccc(Sc2ccc(C)cc2)c(NC(C)=O)c1)c1cccc(C)c1,-1.54% (inactive),–

# Reference: PubChem BioAssay AID1347071 (National Center for Advancing Translational Sciences (NCATS), 2019)
